From PubChem BioAssay (NCATS) come the findings set out here.

The nature of experiment [1]: HPAF-II 24hr Apoptosis Induction qHTS against the NCATS CANVASS Library (AID 1347356). A digest of the protocol: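 500 HPAF-II cells/well; compounds in 11-pnt qHTS; 24 h, 37 C/5% CO2; Caspase-Glo 3/7 added, 15 min RT dark; luminescence read. Doxorubicin control.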
A general note: In qHTS, concentration-response curves come from the screen itself.

Experiment [2] can be described thus: HEK293 18hr Apoptosis Induction qHTS against the NCATS CANVASS Library (AID 1347357). Further: potency means the concentration at half of the fitted maximal effect. In a few lines:
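Caspase-Glo 3/7 luminescence (15 min, room temperature) measured apoptosis after an 18-hour, 37 degrees C exposure of HEK293 cells (500 cells/well) to compounds in 11 points.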

The nature of experiment [3]: HEK293 24hr Apoptosis Induction qHTS against the NCATS CANVASS Library (AID 1347359). In a few lines: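 HEK293 cells (500/well, DMEM + 10% FBS) were exposed to compounds in an 11-point series for 24 hours at 37 degrees C, then caspase-3/7 activity was read by Caspase-Glo DEVD luciferase luminescence after 15 min.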
The nature of experiment [4]: HPAF-II 18hr Apoptosis Induction qHTS against the NCATS CANVASS Library (AID 1347360). A digest of the protocol:
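Caspase-3/7 activation was measured with luminescent Caspase-Glo 3/7 reagent (15 min, RT) in HPAF-II cancer cells (500 cells/well). Before detection, cells had been treated for 18 h at 37 C with compounds (11 points).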

For experiment [5], the system named is NAD(P)H diaphorase (Clostridium kluyveri). Description: Diaphorse counterscreen qHTS: Assay Interference Panel against the NCATS CANVASS Library (AID 1347362). A digest of the protocol: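 Clostridium kluyveri diaphorase in PBS with 0.01% Tween-20 was preincubated 15 min at room temperature in the dark with compounds (11-point series). Resorufin fluorescence (ex 525/20, em 598/25) was read 5 min after adding resazurin/NADH.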
For orientation: Counterscreens check selectivity or assay interference.

In experiment [6] the target is Luciferin 4-monooxygenase (Photinus pyralis) (UniProt P08659). Description: Firefly luciferase counterscreen qHTS: Assay Interference Panel against the NCATS CANVASS Library (AID 1347363). Further: series mostly up to about 57 µM. In a few lines: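 Purified P. pyralis luciferase was added to compounds (11-point series) preincubated 15 min at room temperature with substrate containing 0.013 mM D-luciferin and 0.013 mM ATP; luminescence was read after 5 min.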
Chain of Luciferin 4-monooxygenase (Photinus pyralis) (P08659 whole entry, looked up): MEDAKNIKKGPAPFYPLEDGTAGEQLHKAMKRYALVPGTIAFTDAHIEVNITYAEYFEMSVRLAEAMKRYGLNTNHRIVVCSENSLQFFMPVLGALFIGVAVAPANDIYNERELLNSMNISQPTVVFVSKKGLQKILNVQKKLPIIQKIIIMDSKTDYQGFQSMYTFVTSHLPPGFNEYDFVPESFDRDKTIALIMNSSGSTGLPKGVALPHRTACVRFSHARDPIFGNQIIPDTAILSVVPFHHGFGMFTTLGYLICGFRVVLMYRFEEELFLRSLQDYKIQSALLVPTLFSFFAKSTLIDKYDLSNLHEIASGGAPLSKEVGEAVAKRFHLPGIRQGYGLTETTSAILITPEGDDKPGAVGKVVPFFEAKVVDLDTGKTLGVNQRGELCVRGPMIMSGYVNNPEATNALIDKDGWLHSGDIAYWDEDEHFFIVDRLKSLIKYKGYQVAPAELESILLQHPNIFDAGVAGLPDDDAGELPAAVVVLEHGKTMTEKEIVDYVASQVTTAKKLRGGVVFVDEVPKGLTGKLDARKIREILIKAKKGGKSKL

Experiment [7] can be described thus: KB-3-1 Cancer Cell Toxicity qHTS against the NCATS CANVASS Library (AID 1347366). Further: nearly all actives have a fitted effect of over 75% in size. Further: potency means the concentration at half of the fitted maximal effect. In a few lines: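 CellTiter-Glo luminescence measured viability after 72 h at 37C. KB-3-1 cells were seeded at 500 per well in DMEM/10% FBS.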
Experiment [8] can be described thus: qHTS for ATAD5 Agonist screened against the NCATS CANVASS Library (AID 1347367).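 Further: luciferase reporter driven by ATAD5 which rises upon DNA damage.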 A digest of the protocol:
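Genotoxicity via ATAD5-luciferase luminescence after 16 h compound exposure (11-point series) at 37C in HEK293T-ATAD5 cells. CellTiter-Fluor viability read precedes the luminescence read; MMS serves as positive control.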

A short description of experiment [9]: G06 Cancer Cell Toxicity qHTS against the NCATS CANVASS Library (AID 1347368). Further: nearly all actives have a fitted effect of over 60% in size. Further: potency means the concentration at half of the fitted maximal effect. In a few lines:
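ATP luminescence (CellTiterGlo) readout of cytotoxicity. Canine G06 glioma cells, 500/well, 72 hr incubation at 37C with compounds; bortezomib titration served as control.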

A short description of experiment [10]: MCF7 Cancer Cell Toxicity qHTS against the NCATS CANVASS Library (AID 1347369). Further: potency means the concentration at half of the fitted maximal effect. In a few lines: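 Cytotoxicity was measured as CellTiterGlo luminescence (ATP) after 72 h at 37 °C. The cells were MCF7 at 500 per well, with an 11-point compound concentration series.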
Experiment [11] is described as follows: J3T Cancer Cell Toxicity qHTS against the NCATS CANVASS Library (AID 1347371). Further: potency means the concentration at half of the fitted maximal effect. In a few lines: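 Dog glioma J3T, 500 cells/well; cpd 11-pt qHTS; 72 hr, 37C/5% CO2; CellTiterGlo ATP luminescence readout.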
The target of experiment [12] is Nuclear receptor subfamily 1 group I member 3 (Homo sapiens) (UniProt Q14994). The experiment can be described thus: qHTS for Constitutive Androstane Receptor (CAR) Antagonist screened against the NCATS CANVASS Library (AID 1347372).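 Further: cells stimulated with 50 nM CITCO agonist so inhibition reflects antagonism; series mostly up to about 46 µM.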 In a few lines:
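Cells were seeded and left 4hr to attach, then received compound at 11 concentrations and 50 nM CITCO. Following 24hr incubation, fluorescence viability and luciferase luminescence were read sequentially.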

Experiment [13] has the same target. Description: qHTS for Constitutive Androstane Receptor (CAR) Agonist screened against the NCATS CANVASS Library (AID 1347373).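 Further: every well also contained 1.5 µM PK11195 alongside the test compound.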 A digest of the protocol: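 Luciferase read-out (ONE-Glo, 30 min RT) of CYP2B6-2.2kb promoter activity in double-stable HepG2-hCAR cells after 24hr compound exposure with 1.5uM PK11195 present; viability measured first by CellTiter-Fluor.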

Experiment [14] can be described thus: 10-beta competent E. coli microbial cell viability qHTS against the NCATS CANVASS Library (AID 1347376). Further: series mostly up to about 46 µM. In a few lines: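 Luminescence from BacTiter-Glo ATP detection served as the viability read-out; bacteria (0.2 OD) had been incubated overnight at 37C with pin-transferred compounds at 11 concentrations.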
Experiment [15] is described as follows: qHTS for H2AX Agonists against the NCATS CANVASS Library (AID 1347378). Further: potency means the concentration at half of the fitted maximal effect. In a few lines: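 Phospho-H2AX (S139) in CHO-K1 lysates measured by HTRF, reported as 665/615 nm emission ratio after 24 hr antibody incubation at room temperature. Cells were first treated with a compound series for 3 hr at 37C (0.76% DMSO final).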
Experiment [16] in a line: qHTS for Inflammasome Signaling Inhibitors: IL-1-beta AlphaLISA screen against the NCATS CANVASS Library (AID 1347379).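 Further: human THP-1 cells primed with LPS then triggered with ATP.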 A digest of the protocol: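 THP-1, 1 hr compound pre-incubation, then LPS 250 ng/mL + ATP 1.25 mM (final); 16 hr total with compound; IL-1B AlphaLISA, ex 680/em 615 nm; 11-point qHTS, up to 57.5 uM final.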
The nature of experiment [17]: Inflammasome Signaling qHTS Counterscreen: IL-1-beta AlphaLISA counterscreen against the NCATS CANVASS Library (AID 1347381).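 Further: cell-free check with purified IL-1β in medium and no THP-1 cells; series mostly up to about 57 µM.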 A digest of the protocol: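 Here, no cellular stimulation occurs; compounds in an 11-point series meet 4 pg purified IL-1-beta directly. Bead-based AlphaLISA detection follows (1 h acceptor/antibody, then 30 min donor, dark, room temperature), with excitation at 680 nm.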

The nature of experiment [18]: Cytotoxicity qHTS for assessment of Hepg2 cells membrane integrity screened against the NCATS CANVASS Library (AID 1347387). A digest of the protocol:
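LDH release read by fluorescence (560 nm ex/590 nm em) after CytoTox-ONE addition and 10 min RT; signal tracks lysed cells. HepG2, 2000 cells/well, plated overnight; compound 5 hr, 37C, 5% CO2, final 0.59 nM - 46 uM, 11 points.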

Experiment [19] can be described thus: Viability qHTS for inhibitors of the SERCaMP assay screened against the NCATS CANVASS Library (AID 1347400). Further: nearly all actives have a fitted effect of over 70% in size. Further: potency means the concentration at half of the fitted maximal effect. A digest of the protocol:
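CellTiter-Glo luminescence readout after 48 h compound exposure (11-pnt qHTS series) of SH-SY5Y-GLuc SERCaMP MJH297 cells seeded at 1000 cells/well; bortezomib positive control.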

Experiment [20] can be described thus: qHTS for ATAD5 Antagonist screened against the NCATS CANVASS Library (AID 1347370). Further: nearly all actives have a fitted effect of over 65% in size. Further: potency means the concentration at half of the fitted maximal effect. A digest of the protocol: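 HEK293T-ATAD5 luc reporter, 2000 cells/well; 5hr attach; cpd + 10 uM 5-FUrd; 16hr 37C, 5% CO2. Readouts: CellTiter-Fluor fluorescence (1hr), then Amplite luciferase luminescence (30min RT).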

Records with an inconclusive call do not appear. The source made the active and inactive calls. The call rests on the fitted dose curve; in most records, active means well fitted curve in the direction sought with a large enough effect; inconclusive means small, poorly fitted or top-dose-only effect, or another doubt; inactive means no such curve, though single readings can be large; an effect the other way counts as inactive or inconclusive. Peptide text beside a SMILES is read from it. * marks the point of attachment. Hexanoyl = CCCCCC(=O)*

Chain of Nuclear receptor subfamily 1 group I member 3 (Homo sapiens) (Q14994 whole entry, looked up): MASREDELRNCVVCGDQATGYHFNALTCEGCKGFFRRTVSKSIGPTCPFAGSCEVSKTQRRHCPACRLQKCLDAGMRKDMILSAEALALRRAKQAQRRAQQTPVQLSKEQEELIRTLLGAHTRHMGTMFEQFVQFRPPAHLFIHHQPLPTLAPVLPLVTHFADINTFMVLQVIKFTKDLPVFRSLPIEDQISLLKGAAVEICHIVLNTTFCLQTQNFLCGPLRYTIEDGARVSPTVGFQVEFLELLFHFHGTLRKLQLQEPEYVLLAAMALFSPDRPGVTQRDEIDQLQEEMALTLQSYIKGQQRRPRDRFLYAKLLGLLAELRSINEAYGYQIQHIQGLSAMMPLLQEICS

As to `CC1=C2CC[C@]3(C)[C@H](CC=C4[C@@H]5CC(C)(C)CC[C@@H]5C(=O)[C@H](O)[C@]43C)[C@@]2(C)C=C(O)C1=O`, the compound was classed as inactive in [1], in experiment [14], in experiment [17] and in experiment [18]. Further, the Potency entry in experiment [2], in experiment [3], in [4], in experiment [5], in experiment [6] and in experiment [7] was “inactive” in each case. Besides, the Potency result in experiment [8], in experiment [9], in experiment [10], in experiment [11], in [12] and in [13] was “inactive” each time. Moreover, the Potency entry in experiment [15], in experiment [16] and in [19] was “inactive” in each case.

Consider `C[C@@H]1CC[C@]2(C(=O)O)CC[C@]3(C)C(=C2[C@H]1C)CC[C@@H]1[C@@]2(C)CC[C@H](O)C(C)(C)[C@@H]2CC[C@]13C`, for which the compound was called inactive in experiment [1], in experiment [14], in experiment [17] and in experiment [18]. The Potency entry in experiment [2], in experiment [3], in [4], in experiment [5], in experiment [6] and in [7] was “inactive” in each case. Further, the Potency entry in experiment [8], in experiment [9], in experiment [10], in experiment [20], in experiment [11] and in [12] was “inactive” in each case. For the same compound, in experiment [13], the Potency result was “inactive”. Further, the Potency in [15] is 34.4 µM (active).

For the compound `C=C1[C@@]2(C)CC3C4(C)CCC(O)C(C)(C)C4CCC3(C)[C@]1(C(=O)OC)C(=O)C(C)(O)C2=O` (stereo partly specified), the result in experiment [1], in experiment [14], in experiment [17] and in [18] was inactive. Moreover, the Potency entry in [2], in experiment [3], in [4], in [5], in [6] and in experiment [7] was “inactive” in each case. Besides, the Potency result in experiment [8], in experiment [9], in experiment [10], in experiment [20], in experiment [11] and in experiment [12] was “inactive” each time. Further, the Potency result in [13], in experiment [15], in [16] and in experiment [19] was “inactive” in each case.

Turning to `CCCCCC(=O)N[C@@H](CC(C)C)C(=O)N[C@H](C=O)CCC(=O)O` (Hexanoyl-Leu-Glu-aldehyde), the call in [1], in experiment [14], in [17] and in experiment [18] was inactive. Moreover, the Potency entry in [2], in experiment [3], in experiment [4], in [5], in experiment [6] and in [7] was “inactive” in each case. The Potency result in experiment [8], in experiment [9], in experiment [10], in [20], in experiment [11] and in [12] was “inactive” throughout. Also, the Potency entry in [13], in experiment [15], in experiment [16] and in experiment [19] was “inactive” in each case.

As to `C/C=C1/CN2C3CC1C1C=CC(=O)N4c5ccccc5[C@@]3(C[C@@H]2C2=C[C@H]3C5CC6N(CC[C@@]67c6ccccc6N(C2=O)[C@@H]37)C/C5=C/C)[C@H]14` (stereo partly specified), the Potency in experiment [2] was 26.4 µM (active); in experiment [7], 10.5 µM (active); in experiment [9] it was 7.43 µM (active); in experiment [10], 16.5 µM (active); in [20] it was 5.24 µM (active); in experiment [11], 20.9 µM (active). Besides, the Potency in experiment [15] is 21.7 µM (active); in experiment [16], 12.2 µM (active); in experiment [19] it was 19.1 µM (active). Moreover, the Potency entry in [5], in experiment [6], in [8] and in [13] was “inactive” in each case. For the same compound, the call in experiment [14], in experiment [17] and in experiment [18] was inactive.

In the case of `COC(=O)C1=C[C@]23C[C@@H](C)CC[C@@H]2[C@@]2(C)CC[C@@H](C(C)C)[C@@](O)(O3)[C@@H]12`, the outcome in experiment [1], in experiment [14], in experiment [17] and in [18] was inactive. In addition, the Potency entry in experiment [4], in experiment [5], in experiment [6], in experiment [7], in experiment [8] and in experiment [9] was “inactive” each time. The Potency entry in experiment [10], in [20], in experiment [11], in [12], in experiment [13] and in experiment [15] was “inactive” throughout. Moreover, the Potency entry in [16] and in [19] was “inactive” each time.
